Test results reported in ChEMBL document CHEMBL3988442, “University of Dundee, Small-Polar-MMV Screening Library” (2021).
For some assays here: Results with a measured potency or affinity are listed apart.

Tests used:
Set-up in all cases: scale not given: direction of the effect not stated beside the values
[1] = target: Protein translocase subunit SecA (Escherichia coli (strain K12)) (UniProt P10408); assay: Assay to Identify E. coli SecA ATPase Inhibitors; assay type: functional; settings: 30 µM
[2] = target: T1, Ubiquitin-activating enzyme e1, putative (Leishmania donovani (strain BPK282A1)) (UniProt E9BSI1); assay: Leishmania donovani Ubiquitin Activating Enzyme (LdE1); assay type: functional; settings: 30 µM
T1 sequence (whole entry): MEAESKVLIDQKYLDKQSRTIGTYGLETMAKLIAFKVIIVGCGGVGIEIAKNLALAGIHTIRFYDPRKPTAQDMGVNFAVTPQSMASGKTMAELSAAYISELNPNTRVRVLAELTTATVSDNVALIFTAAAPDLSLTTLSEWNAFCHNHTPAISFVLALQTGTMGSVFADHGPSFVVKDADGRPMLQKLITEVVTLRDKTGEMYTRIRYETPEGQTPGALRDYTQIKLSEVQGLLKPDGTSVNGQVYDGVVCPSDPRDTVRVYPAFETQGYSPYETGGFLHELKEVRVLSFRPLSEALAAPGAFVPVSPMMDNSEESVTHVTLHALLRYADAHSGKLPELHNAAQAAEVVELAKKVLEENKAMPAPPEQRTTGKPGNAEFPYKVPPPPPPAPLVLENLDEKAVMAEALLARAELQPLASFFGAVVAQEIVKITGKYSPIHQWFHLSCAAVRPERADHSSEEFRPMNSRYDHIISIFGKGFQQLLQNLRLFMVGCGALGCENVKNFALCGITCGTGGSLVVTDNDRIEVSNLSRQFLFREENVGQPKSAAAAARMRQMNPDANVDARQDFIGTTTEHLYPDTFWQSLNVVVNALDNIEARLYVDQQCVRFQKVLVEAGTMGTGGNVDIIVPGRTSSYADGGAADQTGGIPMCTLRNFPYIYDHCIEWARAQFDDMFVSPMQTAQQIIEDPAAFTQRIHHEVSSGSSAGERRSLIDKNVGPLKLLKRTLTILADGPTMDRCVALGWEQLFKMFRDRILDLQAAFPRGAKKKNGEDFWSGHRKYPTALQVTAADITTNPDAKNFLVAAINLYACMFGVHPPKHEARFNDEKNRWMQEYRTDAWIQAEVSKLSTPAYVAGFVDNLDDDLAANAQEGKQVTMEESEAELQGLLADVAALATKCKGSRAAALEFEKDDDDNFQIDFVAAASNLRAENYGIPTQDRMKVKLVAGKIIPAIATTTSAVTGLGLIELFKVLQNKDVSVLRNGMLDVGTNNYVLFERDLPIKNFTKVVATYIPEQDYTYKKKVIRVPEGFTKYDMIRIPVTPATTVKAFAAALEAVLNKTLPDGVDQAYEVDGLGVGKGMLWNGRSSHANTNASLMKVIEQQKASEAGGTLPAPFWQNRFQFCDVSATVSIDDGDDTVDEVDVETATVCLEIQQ

[3] = target: AMP-activated protein kinase, AMPK (Homo sapiens) (UniProt P54646+O43741+P54619+Q9UGJ0+Q9Y478+Q13131+Q9UGI9); assay: AMP-dependent Kinase enzyme assay. An in vitro enzyme assay that detects ADP turnover that is directly proportional to AMPK activity. This uses naive AMPK that is activated during the assay with MK-8722; assay type: functional; settings: 30 µM
[4] = target: Sialic acid-binding Ig-like lectin 9 (Homo sapiens) (UniProt Q9Y336); assay: Hs-Siglec9 ALPHAscreen SOP 20170721; settings: 10 µM
Trypanosoma cruzi = assay: Trypanosoma cruzi phosphomannomutase and mannose-1-phosphate guanylyltransferase assay; assay type: functional; settings: 10 µM
[5] = target: T2, Arginase-2, mitochondrial (Homo sapiens) (UniProt P78540); assay: in vitro enzyme assay to detect the production of urea directly proportional to the activity of Arginase II; assay type: functional; settings: 33.3 µM; also: in the data most compounds retested in dose-response had high values
T2 sequence (whole entry): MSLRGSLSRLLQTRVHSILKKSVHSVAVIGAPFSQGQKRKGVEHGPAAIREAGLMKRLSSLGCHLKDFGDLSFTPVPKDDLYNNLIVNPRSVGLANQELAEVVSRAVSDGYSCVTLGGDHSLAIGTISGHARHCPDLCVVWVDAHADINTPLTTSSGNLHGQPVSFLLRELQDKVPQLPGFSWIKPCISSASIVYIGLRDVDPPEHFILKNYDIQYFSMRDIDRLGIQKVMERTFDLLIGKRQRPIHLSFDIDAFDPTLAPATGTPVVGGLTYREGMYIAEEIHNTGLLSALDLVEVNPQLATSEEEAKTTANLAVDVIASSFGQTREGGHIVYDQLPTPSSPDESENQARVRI

[6] = target: T3, Proteasome subunit beta (Trypanosoma cruzi) (UniProt O96673); assay: Trypanosoma cruzi proteasome chymotrypsin-like activity (TcProtChymo) assay.; also: in the data most compounds retested in dose-response had high values; assay type: functional; settings: 9.37 µM
T3 sequence (whole entry): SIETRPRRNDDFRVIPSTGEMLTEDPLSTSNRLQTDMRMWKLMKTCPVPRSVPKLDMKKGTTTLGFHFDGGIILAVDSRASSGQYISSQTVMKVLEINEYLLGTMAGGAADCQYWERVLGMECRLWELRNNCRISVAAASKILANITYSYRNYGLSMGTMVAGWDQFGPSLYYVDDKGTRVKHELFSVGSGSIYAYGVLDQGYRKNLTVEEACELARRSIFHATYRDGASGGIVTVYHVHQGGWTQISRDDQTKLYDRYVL

Homo sapiens = organism: Homo sapiens; assay: To identify inhibition of the IFN signalling (Jak-Stat) pathway via expression of an eGFP reporter gene under the control of an IFN-stimulated response element (ISRE) containing MxA promoter.; assay type: functional; settings: 30 µM
[7] = target: T4, Tyrosyl-tRNA synthetase, putative (Trypanosoma cruzi (strain CL Brener)) (UniProt Q4DSP6); assay: Trypanosoma cruzi tyrosyl tRNA synthetase (TcYRS) _High Tyrosine SOP; assay type: functional; settings: 30 µM; also: in the data most compounds retested in dose-response had high values
T4 sequence (whole entry): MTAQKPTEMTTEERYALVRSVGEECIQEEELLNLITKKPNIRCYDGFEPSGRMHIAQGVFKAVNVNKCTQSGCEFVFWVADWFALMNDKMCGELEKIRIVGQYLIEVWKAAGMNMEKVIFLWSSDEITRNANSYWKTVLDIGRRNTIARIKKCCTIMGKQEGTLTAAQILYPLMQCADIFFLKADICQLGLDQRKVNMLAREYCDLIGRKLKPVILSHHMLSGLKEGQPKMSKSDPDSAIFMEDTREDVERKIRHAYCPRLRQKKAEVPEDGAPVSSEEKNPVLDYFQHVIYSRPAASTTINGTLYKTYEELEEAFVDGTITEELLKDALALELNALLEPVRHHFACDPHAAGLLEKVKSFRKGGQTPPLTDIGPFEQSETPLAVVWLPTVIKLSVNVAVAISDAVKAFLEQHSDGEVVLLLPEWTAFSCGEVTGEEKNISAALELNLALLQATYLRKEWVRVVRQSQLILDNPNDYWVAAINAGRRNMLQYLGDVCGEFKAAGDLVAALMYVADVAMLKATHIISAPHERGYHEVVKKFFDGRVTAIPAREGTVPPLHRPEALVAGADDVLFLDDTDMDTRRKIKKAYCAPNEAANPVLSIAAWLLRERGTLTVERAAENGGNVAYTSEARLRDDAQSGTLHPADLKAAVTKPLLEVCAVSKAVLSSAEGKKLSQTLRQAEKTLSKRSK

[8] = target: T4, Tyrosyl-tRNA synthetase, putative (Trypanosoma cruzi (strain CL Brener)); assay: Trypanosoma cruzi tyrosyl tRNA synthetase (TcYRS) SOP; assay type: functional; settings: 30 µM
[9] = target: Chromo domain-containing protein 1 (Saccharomyces cerevisiae (strain ATCC 204508 / S288c) (Baker's yeast)) (UniProt P32657); assay: ScCHD-1 Enzyme Inhibition Assay; assay type: functional; settings: 30 µM; also: in the data most compounds retested in dose-response had high values
Chain of Chromo domain-containing protein 1 (Saccharomyces cerevisiae (strain ATCC 204508 / S288c) (Baker's yeast)) (P32657 whole entry, the tested form may be a part): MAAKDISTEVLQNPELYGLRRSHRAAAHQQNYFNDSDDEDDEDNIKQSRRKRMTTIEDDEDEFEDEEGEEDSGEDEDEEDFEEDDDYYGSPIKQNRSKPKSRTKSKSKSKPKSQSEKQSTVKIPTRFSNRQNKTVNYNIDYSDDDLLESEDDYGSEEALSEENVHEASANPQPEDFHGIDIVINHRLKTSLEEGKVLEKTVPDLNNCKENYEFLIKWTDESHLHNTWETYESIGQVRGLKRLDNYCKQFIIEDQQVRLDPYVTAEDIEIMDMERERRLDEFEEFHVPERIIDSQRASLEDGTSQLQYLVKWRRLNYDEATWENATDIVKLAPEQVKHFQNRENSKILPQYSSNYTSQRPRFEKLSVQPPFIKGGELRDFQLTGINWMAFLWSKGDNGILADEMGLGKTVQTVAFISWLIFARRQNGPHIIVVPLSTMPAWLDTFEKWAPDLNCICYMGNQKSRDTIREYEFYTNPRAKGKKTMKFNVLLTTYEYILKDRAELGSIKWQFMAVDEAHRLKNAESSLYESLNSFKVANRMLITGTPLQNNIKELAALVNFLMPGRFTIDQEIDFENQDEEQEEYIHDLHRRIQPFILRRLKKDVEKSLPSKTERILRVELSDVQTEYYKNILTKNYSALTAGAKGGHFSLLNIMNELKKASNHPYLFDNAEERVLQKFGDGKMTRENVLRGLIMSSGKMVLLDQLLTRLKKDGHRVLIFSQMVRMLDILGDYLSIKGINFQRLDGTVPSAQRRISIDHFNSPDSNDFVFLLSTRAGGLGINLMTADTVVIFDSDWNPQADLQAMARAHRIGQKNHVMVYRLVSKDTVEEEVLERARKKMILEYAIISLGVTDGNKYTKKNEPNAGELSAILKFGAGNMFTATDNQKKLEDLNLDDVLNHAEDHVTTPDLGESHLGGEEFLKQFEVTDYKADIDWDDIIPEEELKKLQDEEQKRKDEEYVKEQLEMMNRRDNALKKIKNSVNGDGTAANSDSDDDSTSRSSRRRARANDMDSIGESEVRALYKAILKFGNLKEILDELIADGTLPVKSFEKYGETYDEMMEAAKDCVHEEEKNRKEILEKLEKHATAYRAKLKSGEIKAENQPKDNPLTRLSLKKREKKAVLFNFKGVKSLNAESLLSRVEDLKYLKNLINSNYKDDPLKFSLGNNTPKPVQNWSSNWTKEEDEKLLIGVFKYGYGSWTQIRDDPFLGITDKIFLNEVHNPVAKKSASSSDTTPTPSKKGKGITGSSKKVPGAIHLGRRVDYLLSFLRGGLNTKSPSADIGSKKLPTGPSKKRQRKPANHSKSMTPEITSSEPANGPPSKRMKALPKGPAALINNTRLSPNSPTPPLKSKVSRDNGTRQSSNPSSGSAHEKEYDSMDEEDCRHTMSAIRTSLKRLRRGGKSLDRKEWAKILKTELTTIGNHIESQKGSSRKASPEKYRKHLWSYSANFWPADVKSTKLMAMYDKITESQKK

Chain of Sialic acid-binding Ig-like lectin 9 (Homo sapiens) (Q9Y336 whole entry): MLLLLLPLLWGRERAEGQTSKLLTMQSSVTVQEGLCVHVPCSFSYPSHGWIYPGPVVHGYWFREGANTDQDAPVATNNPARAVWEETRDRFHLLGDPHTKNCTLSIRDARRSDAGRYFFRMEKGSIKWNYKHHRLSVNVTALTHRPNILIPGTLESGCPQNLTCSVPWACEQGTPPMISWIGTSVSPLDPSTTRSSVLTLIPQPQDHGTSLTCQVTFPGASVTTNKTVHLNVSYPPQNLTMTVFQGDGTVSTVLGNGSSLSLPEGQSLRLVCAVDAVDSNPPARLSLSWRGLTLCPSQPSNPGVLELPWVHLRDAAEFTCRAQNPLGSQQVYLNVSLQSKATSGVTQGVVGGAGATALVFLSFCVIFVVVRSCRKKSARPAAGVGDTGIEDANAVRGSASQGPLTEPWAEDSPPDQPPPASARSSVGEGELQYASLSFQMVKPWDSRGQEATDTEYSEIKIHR
Chain of Protein translocase subunit SecA (Escherichia coli (strain K12)) (P10408 whole entry): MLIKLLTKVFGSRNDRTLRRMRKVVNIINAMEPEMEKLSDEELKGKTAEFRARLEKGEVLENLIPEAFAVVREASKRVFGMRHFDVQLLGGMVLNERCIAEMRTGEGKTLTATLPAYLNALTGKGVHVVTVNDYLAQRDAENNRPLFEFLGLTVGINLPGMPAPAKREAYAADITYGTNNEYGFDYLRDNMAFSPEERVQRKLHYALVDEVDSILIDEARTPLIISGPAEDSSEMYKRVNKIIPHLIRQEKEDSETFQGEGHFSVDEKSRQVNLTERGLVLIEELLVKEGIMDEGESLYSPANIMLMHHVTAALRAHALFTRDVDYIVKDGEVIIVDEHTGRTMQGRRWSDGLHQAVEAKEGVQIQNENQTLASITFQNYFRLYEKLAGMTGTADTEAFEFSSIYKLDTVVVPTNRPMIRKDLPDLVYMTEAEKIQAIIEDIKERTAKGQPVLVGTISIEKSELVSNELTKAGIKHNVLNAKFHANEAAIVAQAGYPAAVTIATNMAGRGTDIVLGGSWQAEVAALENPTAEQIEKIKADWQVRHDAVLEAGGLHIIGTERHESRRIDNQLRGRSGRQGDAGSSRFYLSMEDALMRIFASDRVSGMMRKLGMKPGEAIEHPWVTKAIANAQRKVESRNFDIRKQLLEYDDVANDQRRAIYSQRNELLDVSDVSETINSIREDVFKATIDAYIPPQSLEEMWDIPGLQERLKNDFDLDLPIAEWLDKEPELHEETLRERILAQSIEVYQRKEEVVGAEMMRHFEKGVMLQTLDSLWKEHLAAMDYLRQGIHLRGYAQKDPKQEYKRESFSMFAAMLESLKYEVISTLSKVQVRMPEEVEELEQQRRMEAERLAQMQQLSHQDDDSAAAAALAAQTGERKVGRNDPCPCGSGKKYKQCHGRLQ

SMILES | Percent Effect [1] | Percent Effect [2] | Percent Effect [3] | Percent Effect [4] | Percent Effect (Trypanosoma cruzi) | Percent Effect [5] | Percent Effect [6] | Percent Effect (Homo sapiens) | Percent Effect [7] | Percent Effect [8] | Percent Effect [9]
CC(C)NC(=O)COc1nc(C(C)C)no1 | -4.66% | -2.7% | -12.4% | 41.5% | 9.07% | 16.2% | 4.48% | 6.57% | -0.529% | 9.76% | -4.43%
Cn1nccc1C(=O)N1CCOC(Cc2cccc(C(F)(F)F)c2)C1 (stereo unspecified) | -6% | 0% | 0.696% | -3.79% | -3.99% | -0.521% | 4.18% | 12.7% | 3.83% | 3.7% | 2.23%
O=C(c1ccnnc1)N1C[C@@H]2CC[C@H](Oc3cccc(F)c3)[C@@H]2C1 | -4.43% | -1.35% | 15.2% | -2.19% | -6.13% | 1.16% | 2.34% | -7.87% | 1.07% | -3.9% | -7.63%
c1ccc(CN2CCN(Cc3cscn3)CC2)cc1 | -3.29% | 15.6% | 2.52% | 7.55% | 0.49% | 3.58% | 7.2% | 7.07% | 8.57% | 18.8% | -19.7%
COc1ccc(-n2ccc(C(=O)N3CCC(C(N)=O)C3)n2)cc1 (stereo unspecified) | -7.71% | 8.11% | -1.34% | 6.17% | -4.55% | 1.29% | -1.44% | 16.4% | 2.97% | 3.66% | -1.19%
Cc1ccc(NS(=O)(=O)c2cc3c(c(C(=O)O)c2)OCCO3)c(F)c1 | -10.1% | 13.2% | -8.4% | 15.9% | 10.6% | 1.08% | 11.2% | -1.31% | 2.46% | 13.6% | -9.81%
CCc1ncncc1C(=O)N1CCOC(c2nc(C)n[nH]2)C1 (stereo unspecified) | -9.48% | -1.27% | 7.38% | 5.45% | -2.56% | 2.8% | 5.32% | 1.37% | 1.04% | 10.1% | 1.96%
Cn1cc(CN2CC[C@H]3O[C@H](C(=O)NCc4ccco4)CC[C@H]32)cn1 | -0.286% | 5.33% | -3.22% | -1.09% | -7.14% | -53.2% | 6.67% | -2.52% | 1.04% | 12.5% | -5.84%
N#Cc1cn(CC(=O)NC2CC2)c2ccc(Br)cc2c1=O | -3.54% | -2.67% | -3.82% | -2.14% | -1.27% | 2.6% | 14.7% | -0.582% | 0.546% | -3.7% | 74.8%
COC(=O)CS(=O)(=O)CCC(=O)N1CCCC1c1ccsc1 (stereo unspecified) | -3.22% | 6.94% | -5.88% | 21.4% | 2.82% | -2.21% | 5.44% | -6.88% | 5.26% | 7.69% | -2.96%
CCc1noc(C(C)N2CCN(Cc3noc(C)n3)CC2)n1 (stereo unspecified) | 1.26% | 21.1% | -0.566% | -7.24% | 1.32% | -4.21% | 19.6% | 15.5% | 6.37% | 17.1% | -7.65%
Cn1cccc1C(=O)Nc1cc(F)ccc1OCC1CCCO1 (stereo unspecified) | -2.17% | -2.6% | 2.66% | 13.6% | 6.74% | 2.85% | 0.507% | 4.16% | -5.83% | 0% | -1.65%
Cc1nc(-c2ccccc2)n(CC(=O)N(C(C)C)C(C)C)n1 | -0.812% | 18.9% | -12.1% | 5.09% | 3.68% | -9.62% | 15.3% | 14.6% | 9.36% | 23.5% | -8.42%
CCN(Cc1ccc2c(c1)OCO2)Cc1nc(C)no1 | 2.35% | 18.9% | -7.63% | -8.65% | -8.96% | 2.4% | 14.9% | 18.6% | 4.43% | 6.17% | -4.89%
COc1cccc(N2CCN(CC(O)c3cc(C)sc3C)CC2)c1 (stereo unspecified) | -4.6% | 20.3% | 6.95% | -1.22% | 2.77% | -2.55% | 5.62% | 19.5% | 15.1% | 22.1% | -16.3%
Cc1cc(CN2CCC(c3ccnn3CCO)CC2)no1 | -3.65% | 20.2% | -6.78% | 7.01% | 6.7% | 3.8% | 7.45% | -6.11% | 4.43% | 21.5% | -6.58%
